In PubChem BioAssay (NCI):
Compounds without any hit were thinned out: in the full panel of roughly 79,000, 15% have a hit. Rule as the data show it: active = growth inhibition above about 70%; inactive = the rest. Where a SMILES comes first, the peptide text is derived from it. The star is where a group is joined. Boc = CC(C)(C)OC(=O)*

What was measured:
[1] = NCI Yeast Anticancer Drug Screen. Data for the rad50 strain (AID 155);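 also: 0% = growth of vehicle-only cultures of the same strain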; conditions: S. cerevisiae rad50 strain growth inhibition; at 50.0 µM; stronger effect = higher value
How it was run: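 Readout: growth inhibition relative to vehicle-treated cultures. Compound exposure was carried out in a genetically defined yeast strain deficient in DNA damage repair.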

[2] = NCI Yeast Anticancer Drug Screen. Data for the mec2-1 strain (AID 157); conditions: S. cerevisiae mec2-1 strain, at 50.0 µM, stronger effect = higher value
How it was run: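 mec2-1 yeast strain, carrying an alteration in DNA damage repair or cell cycle control, was exposed to compounds; growth inhibition was measured relative to vehicle-treated controls.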

[3] = NCI Yeast Anticancer Drug Screen. Data for the sgs1 mgt1 strain (AID 161);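 also: 0% = growth of cultures given vehicle only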; conditions: S. cerevisiae sgs1 mgt1 strain, at 50.0 µM, stronger effect = higher value
How it was run: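 Percent growth inhibition was derived by comparing compound-exposed mutant yeast with vehicle-exposed cultures. The strain carries alterations in DNA damage repair.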

[4] = NCI Yeast Anticancer Drug Screen. Data for the cln2 rad14 strain (AID 165);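 also: 0% = growth equal to vehicle treated cultures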; conditions: S. cerevisiae cln2 rad14 strain, at 50.0 µM, stronger effect = higher value
How it was run: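 Yeast carrying cln2 and rad14 alterations (cell cycle control and DNA damage repair) were exposed to compounds. Growth inhibition was measured against vehicle-treated controls.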

[5] = NCI Yeast Anticancer Drug Screen. Data for the bub3 strain (AID 167); conditions: S. cerevisiae bub3 mutant strain, at 50.0 µM, stronger effect = higher value
How it was run: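 Readout: yeast growth inhibition, expressed relative to vehicle-only wells. The test organism is a mutant strain from a panel with lesions in DNA repair or checkpoint genes.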

[6] = NCI Yeast Anticancer Drug Screen. Data for the mlh1 rad18 strain (AID 175); conditions: S. cerevisiae mlh1 rad18 strain growth inhibition; at 50.0 µM; stronger effect = higher value
How it was run: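 Growth inhibition of the yeast strain was measured after compound exposure and expressed relative to vehicle-treated controls. The strain carries defined defects in DNA damage repair.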

Measured: growth inhibition

O=C(C[n+]1ccccc1Br)c1ccc(I)cc1
inactive: [1] -32.9% | [2] 2% | [3] 10.3% | [4] -6.95% | [5] 17.1% | [6] 29.9%

CCC(C(=O)O)c1ccc(-c2ccccc2)cc1 (stereo not drawn)
inactive: [1] 24.6% | [2] 24.1% | [3] 19.1% | [4] 23.1% | [5] 24.4% | [6] 9.5%

CCOC(=O)/C=C/C(=O)N(C)c1ccccc1
inactive: [1] -12.2% | [2] -7.15% | [3] -5.3% | [4] -0.5% | [5] -12.7% | [6] -18.6%

CC1(C)c2ccccc2C(=O)C12CCC(=O)CC2
inactive: [1] 9.2% | [2] -3.4% | [3] 18.8% | [4] 26.4% | [5] 18.9% | [6] 17.5%

CC(C)CCC[C@@H](C)[C@H]1CC[C@@]2(C)C3=C(C(=O)C[C@]12C)[C@@]1(C)CC[C@H](O)C(C)(C)[C@@H]1CC3=O
inactive: [1] 8.5% | [2] -16.7% | [3] 17.1% | [4] -40.6% | [5] 6.1% | [6] 10.3%

COc1c(O)ccc(/C=N/NC(=S)NCOCCOC(C)=O)c1OC
inactive: [1] 0.85% | [2] -3.8% | [3] 1.7% | [4] 21.9% | [5] 9.95% | [6] -10.6%

CCCCC(C)(O)CCC (stereo not drawn)
inactive: [1] 5.8% | [2] -11.9% | [3] 0.5% | [4] 5.05% | [5] 7.3% | [6] -6.05%

O=C(CNS(=O)(=O)c1ccccc1)c1ccc(Cl)cc1Cl
inactive: [1] 31.6% | [2] 36.2% | [3] 53% | [4] 22.3% | [5] 54.5% | [6] 53.8%

CCCCCCCC(=O)Oc1ccccc1
inactive: [1] 14.1% | [2] -10.5% | [3] -0.75% | [4] -10% | [5] -2.3% | [6] -1.2%

Cc1nn(-c2ccccc2)c2c1CC(=O)Nc1ccccc1-2
inactive: [1] -14.1% | [2] -29.1% | [3] -11.5% | [4] -26.8% | [5] -37.6% | [6] 9.15%

O=S(=O)(Nc1ccn(-c2ccccc2)n1)c1ccc(NCc2c3ccccc3nc3cc(Cl)ccc23)cc1
inactive: [1] 17.1% | [2] 21.2% | [3] 15.8% | [4] -24.2% | [5] -13.6% | [6] 23.6%

C/C(CCN(C)C)=N\OC(=O)c1ccccc1
inactive: [1] -12.2% | [2] -25.9% | [3] -33.2% | [4] -6.65% | [5] -6.95% | [6] -26.9%

CC(=O)CC(C)(C)NNC(N)=S
inactive: [1] 1.45% | [2] 0.7% | [3] 14.3% | [4] -21.6% | [5] -4.2% | [6] 22.2%

O=c1oc(=O)c2c1ccc1c2cc2ccc3cccc4ccc1c2c34
inactive: [1] -17.9% | [2] -10.4% | [3] -8.2% | [4] -35.1% | [5] -11.2% | [6] -11.1%

CC(O)C(O)C(=O)NN (stereo not drawn)
inactive: [1] -1% | [2] 0.3% | [3] 11.4% | [4] 4% | [5] -2.9% | [6] -6.95%

COCC1OC(OC2(COC)OC(COC)C(OC)C2OC)C(OC)C(OC)C1OC (stereo not drawn)
inactive: [1] 22.1% | [2] -4.15% | [3] -9.2% | [4] -34.2% | [5] -18.1% | [6] 5.6%

COc1ccc2c3c(c(C(=O)O)oc13)CCC2
inactive: [1] 3.85% | [2] -3.05% | [3] -3.8% | [4] -5.8% | [5] -15.3% | [6] 16.8%

O=C1OC(c2ccc(Cl)cc2)=C/C1=C/c1ccccc1O
inactive: [1] -15.8% | [2] 4.75% | [3] -1.15% | [4] -47.7% | [5] -0.65% | [6] 5.05%

O=C(O)C1CCCN1Cc1cc2ccccc2c2ccccc12 (stereo not drawn)
inactive: [1] 11.2% | [2] -11.1% | [3] -25.9% | [4] 8.6% | [5] -3.3% | [6] 26.5%

N#Cc1ccc(OCCCCCOc2ccc(C#N)cc2I)c(I)c1
inactive: [1] -4.5% | [2] -2.05% | [3] -8% | [4] -22.8% | [5] -0.85% | [6] -44.1%

CC(C)C(C(=O)O)C(=O)O
inactive: [1] 3.55% | [2] 10.5% | [3] 4.75% | [4] 1.25% | [5] 3.9% | [6] 19.1%

O=C1CCCCC1O (stereo not drawn)
inactive: [1] -18.4% | [2] -50.8% | [3] -15.2% | [4] 0.05% | [5] -13.8% | [6] -26.1%

COC(=O)CCCCCCCCCCCCC1C=CCC1 (stereo not drawn)
inactive: [1] 8.9% | [2] -31.1% | [3] 11.4% | [4] 9.25% | [5] -5.85% | [6] 4.25%

O=C(O)C1CC(Cl)C(O)C(Cl)C1 (stereo not drawn)
inactive: [1] -6.9% | [2] 8.4% | [3] 8.95% | [4] -56.3% | [5] -6.65% | [6] 9%

Cc1ccc(SCCCN(C)C)cc1
inactive: [1] 42% | [2] 17.6% | [3] 35.6% | [4] 15.2% | [5] 14.2% | [6] 16.3%

O=C(NO)Nc1ccc(Cl)cc1
inactive: [1] 12.2% | [2] 8.7% | [3] 2.95% | [4] -2.15% | [5] -9.2% | [6] 1.65%

O=C1O/C(=C(\Br)c2cccc3ccccc23)c2ccccc21
inactive: [1] -18.1% | [2] -30.4% | [3] -34% | [4] 11.2% | [5] -27.6% | [6] -18.3%

COc1ccc(NC(=O)N2CC3CCN2CC3)cc1
inactive: [1] -7.95% | [2] -10.8% | [3] -12.2% | [4] -21.9% | [5] -12.7% | [6] -16.2%

CC(=O)COC(C)=O
inactive: [1] 40.2% | [2] -15.6% | [3] 4.85% | [4] -5% | [5] 2.6% | [6] 12.6%

O=C(O)C1C(Br)C(Br)C1C(=O)O (stereo not drawn) (tested in a mixture with another compound)
inactive: [1] 0.25% | [2] -16.6% | [3] -12.2% | [4] -22.2% | [5] -15.3% | [6] -19.3%

COC1OCC2OC3(CCCCC3)OC2C1SCc1ccccc1 (stereo not drawn)
inactive: [1] 8.05% | [2] -9.85% | [3] 10.8% | [4] -7.4% | [5] -10.4% | [6] -5.25%

COC(=O)C(Cc1c[nH]c2ccccc12)NC(=O)C(Cc1c[nH]c2ccccc12)NC(=O)C(Cc1c[nH]c2ccccc12)NC(=O)OC(C)(C)C (stereo not drawn) (Boc-Trp-Trp-Trp-OMe; configuration not given here)
inactive: [1] -22.9% | [2] -16.6% | [3] -2.45% | [4] 10% | [5] -3.6% | [6] 1.5%

C=CCCCCCCCCCOC=O
inactive: [1] -12.1% | [2] -5.2% | [3] 1.25% | [4] -19.8% | [5] 34.3% | [6] 3.2%

Cc1nc(C)c(N2CCN(C(=O)O)CC2)c(=O)[nH]1
inactive: [1] -23.6% | [2] -10.9% | [3] -16% | [4] 9.85% | [5] 5.15% | [6] -58.4%

CC(=O)OCCC1CC2c3[nH]c4ccccc4c3CCN2C1=O (stereo not drawn)
inactive: [1] -3.85% | [2] -7% | [3] 15.9% | [4] 0.85% | [5] 10.7% | [6] -22.1%

O=C(c1ccccc1)C(O)(Cc1ccccc1)c1ccccc1 (stereo not drawn)
inactive: [1] 1.9% | [2] 17.2% | [3] 20.8% | [4] 22.8% | [5] 14.4% | [6] 12%

OC(C/C=N/N=C/CC(O)(C(F)(F)Cl)C(F)(F)Cl)(C(F)(F)Cl)C(F)(F)Cl
inactive: [1] 36% | [2] 28.3% | [3] 31.7% | [4] 35.2% | [5] 34.5% | [6] 34.1%

CCCCNC(=O)/N=C/c1c(O)c2ccccc2oc1=O
inactive: [1] 7.9% | [2] -10.1% | [3] -13.4% | [4] -1.5% | [5] -42.5% | [6] -16.6%
